UCHL1 block: blocks human UCHL1 ubiquitin-rhodamine cleavage | inhibition, % at 20 µM | AID 1645859 | actives 0.2% (n = 47,000) | purified UCHL1, Ub-rhodamine cleavage fluorescence
USP10 inh: human USP10 deubiquitinase inhibition; Q14694; purified USP10, Ub-rhodamine fluorescence, 60 min; inhibition, % at 20 µM; actives 1.1% (n = 47,000)
USP7 block: human USP7 deubiquitinase inhibition | Q93009 | purified USP7, Ub-rhodamine cleavage fluorescence | inhibition, % at 20 µM | actives 0.3% (n = 47,000)
An asterisk follows results filed as active. Rows were chosen to be rich in hits. Some 1.2% of all compounds tested hit in one or more screens of this group. Cut-off read from the data, not from the text of the source: active = inhibition above about 30%; inactive = the rest.

O=C(Nc1ccccc1)c1ccnc(Nc2ccc(F)cc2)c1 was read as UCHL1 block 0.0, USP10 inh 1.0 and USP7 block -5.8.
`COc1ccc(-c2c[nH]n3c(=O)c(CCO)c(C)nc23)cc1OC` gave UCHL1 block 0.4, USP10 inh 2.9 and USP7 block 4.2.
Cc1nn(-c2ccccc2)c2c1c(C)c(CCC(=O)NCc1ccc(F)cc1)c(=O)n2C was read as UCHL1 block -2.5, USP10 inh 1.6 and USP7 block 1.3.
For Cc1ccccc1-c1nc(SCC(=O)N2CCCC2)c2c(=O)n(C)c(=O)n(C)c2n1 the results were UCHL1 block 0.0, USP10 inh -0.4 and USP7 block 0.2.
For O=S(=O)(Nc1nc(-c2ccco2)c(-c2ccco2)s1)c1ccc(F)cc1F the results were UCHL1 block 7.7, USP10 inh -4.7 and USP7 block -18.9.
Screening O=C1C=C[C@]23Oc4ccc(O)c5c4[C@](Oc4cccc1c42)(O3)C1OC1[C@@H]5O (stereo partly specified) returned UCHL1 block 4.0, USP10 inh -0.5 and USP7 block -2.7.
`Cc1c(C(=O)OCC(=O)Nc2ccc3c(c2)OCO3)oc2ccc(Br)cc12` gave UCHL1 block 0.0, USP10 inh 34.8* and USP7 block 2.8.
For Cc1ccc(C)c(OCCCn2c(CCNC(=O)C3CCCCC3)nc3ccccc32)c1 the results were UCHL1 block 12.4, USP10 inh 12.1 and USP7 block -6.1.
For O=c1c2ccccc2oc2nc(-c3cccs3)n(-c3ccccc3)c(=O)c12 the results were UCHL1 block 49.4*, USP10 inh 21.9 and USP7 block 80.0*.
For COc1ccc(-c2nc(CNC(=O)c3ccccc3C)cs2)cc1 the results were UCHL1 block 0.2, USP10 inh 0.4 and USP7 block 57.1*.
`COc1ccc(CNC(=O)c2ccc3c(=O)nc4c(-c5cccc(C)c5)n[nH]n4c3c2)cc1` gave UCHL1 block 0.9, USP10 inh 41.1* and USP7 block 21.9.
`CCOC(=O)C1CCN(C(=O)Cn2c(=O)cc(C)c3c(-c4ccccc4)nn(-c4ccccc4)c32)CC1` gave UCHL1 block 3.9, USP10 inh -0.7 and USP7 block 7.2.
For O=C1CCCC[C@]2(CN(C(=O)c3ccc(-n4cccn4)nc3)C[C@H]2c2ccc(F)cc2)N1 the results were UCHL1 block 1.0, USP10 inh 0.3 and USP7 block 0.0.
Screening COc1ccc(CNC(=O)c2ccccc2NC(=O)c2ccc(F)cc2)cc1 returned UCHL1 block 7.1, USP10 inh 1.9 and USP7 block 6.7.
For Cc1ccc(NC(=O)Cc2nnc3c(-c4nc(C5CC5)no4)cccn23)cc1 the results were UCHL1 block 59.2*, USP10 inh 48.3* and USP7 block 57.9*.
CCc1ccc(NC(=O)CSc2ccc(N3CCC(C(=O)NC4CC4)CC3)nn2)cc1 was read as UCHL1 block 5.2, USP10 inh 10.3 and USP7 block 10.3.

Screening data deposited in PubChem by Buhrlage Lab, Dana-Farber Cancer Institute and Novartis Institutes for BioMedical Research (Cambridge, Mass).
